Screening results from PubChem.
Rows were chosen to be rich in hits. Some 4.1% of all compounds tested hit in one or more screens of this group.
DAX1 inh-1: inhibitors of DAX1 repression of SF-1 activated StAR promoter; HEK293T StAR-luciferase reporter, SF-1/DAX-1 repression relief; inhibition, % at 6.8 µM; hit rate 1.1% among 370,000; AID 652010;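 active = inhibition above the mean over all tested compounds plus 3 SD, cut at about 3.6% in these data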;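 also: higher inhibition means more luminescence from relief of DAX-1 repression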
ssDAF-12 act: S. stercoralis DAF-12 activation, primary screen. hit rate 1% among 370,000. HEK293 ssDAF-12/GRIP1 lit1-tk-luc reporter, luminescence; % of 3 µM dafachronic acid response. activation, % at 6.8 µM;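 active = activation above the mean over all tested compounds plus 3 SD, cut at about 0.9% in these data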
hgDAF12 agonist: agonists of H. glycines DAF-12 nuclear receptor | AID 687014 | HEK293 GAL4-hgDAF12 UAS-luciferase reporter, agonist luminescence; normalized to butyrate control | hit rate 1.8% among 370,000 | activation, % at 6.8 µM;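 active = activation above a cutoff set at the mean of all screened compounds plus 3 SD, cut at about 10% in these data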
DAX1 inh-2: NR0B1 (DAX1) inhibition; P51843; HEK293 Gal4-DAX1 luciferase reporter, luminescence; inhibition, % at 6.75 µM; hit rate 0.99% among 340,000; AID 504766;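 active = inhibition above the mean over all tested compounds plus 3 SD, cut at about 4.2% in these data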;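 also: inhibition shows as a rise in luminescence from relieved DAX1 repression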
Target sequence (P51843 207-470 limits assumed): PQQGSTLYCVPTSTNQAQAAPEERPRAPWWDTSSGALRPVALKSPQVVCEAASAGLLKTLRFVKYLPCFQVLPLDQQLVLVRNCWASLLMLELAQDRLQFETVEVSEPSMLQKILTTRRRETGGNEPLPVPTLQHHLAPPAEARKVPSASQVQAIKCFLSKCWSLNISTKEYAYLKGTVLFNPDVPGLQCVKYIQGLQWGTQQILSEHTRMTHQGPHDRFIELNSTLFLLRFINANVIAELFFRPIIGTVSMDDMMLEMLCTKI
hcDAF-12 act: activators of H. contortus DAF-12 nuclear receptor. HEK293 hcDAF-12 lit1-tk-luc reporter, luminescence; 0% DMSO, 100% Δ7-dafachronic acid. activation, % at 6.8 µM. hit rate 1.4% among 370,000. AID 652067;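 active = activation above the mean of all tested compounds plus 3 SD, cut at about 5.5% in these data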
Each line names hits and unclear results; the compound was inactive in the other large screens.

Cc1onc(C(=O)NC2CCCCC2)c1[N+](=O)[O-]	none (no result: DAX1 inh-1, ssDAF-12 act, hgDAF12 agonist, hcDAF-12 act)
COc1ccc(N2CCN(Cc3nc4ccccc4n3C)CC2)cc1	ssDAF-12 act 1.8
O=C(NNC(=O)C1CC=CCC1)c1cccc(Br)c1 (centres undefined)	DAX1 inh-2 4.6
C/C(=N\NC(=O)c1cccc(O)c1)c1ccc(NC(=O)Cc2ccccc2)cc1	DAX1 inh-1 6.8
CC(=O)c1ccc(NC(=O)Nc2cccc(Cl)c2)cc1	hgDAF12 agonist 13
Cc1cc(C)cc(NC(=S)Nc2cccc3ccccc23)c1	none
COc1ccc2c(c1)CC/C2=N\OC(=O)c1ccccc1C	ssDAF-12 act 2.1
Cc1cc(N2CCNC[C@H]2C)ccc1N1CCS(=O)(=O)CC1	none (no result: DAX1 inh-2)
CCOc1ccc(CCNC(=O)COC(=O)Cc2c[nH]c3ccccc23)cc1OCC	ssDAF-12 act 1.3
CCOC(=O)c1c(N/N=C/c2cccnc2)n[nH]c1C	DAX1 inh-2 5.3
CC1CN/C(=C\C(=O)c2ccc(Cl)cc2)C(=O)N1 (centres undefined)	hgDAF12 agonist 12.2
COc1cc2c(OC(C)=O)c3c(c(-c4ccc5c(c4)OCO5)c2cc1OC)C(=O)OC3	none
O=S1(=O)N[C@H](Cc2ccccc2)COc2cc(Br)ccc21	none (no result: DAX1 inh-2)
CCN1CCN(C(=O)c2cc3sccc3n2CC(=O)c2ccccc2)CC1	ssDAF-12 act 1.2
COC(=O)C1=C(C)N(C)C(=NCc2ccccc2)NC1c1cccc(Cl)c1 (centres undefined)	none (no result: DAX1 inh-2)
Cc1ccc(NC(=O)c2oc3ccccc3c2NC(=O)c2ccc3c(c2)OCO3)cc1	ssDAF-12 act 1.1
CCOc1ccc(CCN2C(=O)C(=O)N([C@@H](Cc3ccccc3)CN3CCC[C@H]3CN3C(=O)C(=O)NC[C@@H]3CC(C)C)C[C@@H]2Cc2ccc(O)cc2)cc1	none (no result: DAX1 inh-2)
O=C1NC(c2cccc(C(F)(F)F)c2)c2c(-c3ccccc3)n[nH]c21 (centres undefined)	none (no result: DAX1 inh-2)
Cc1nc(C2COc3ccccc3O2)sc1C(=O)O (centres undefined)	DAX1 inh-2 5.5
COC(=O)[C@]12C[C@H](CC(=O)N3CCN(C(=O)c4ccco4)CC3)C(=O)N(Cc3ccccc3)C1=C[C@H](C(C)(C)C)O[C@@H]2C	none (no result: DAX1 inh-2)
COCCCN1C(=O)[C@H](CC(=O)N2CCSCC2)[C@]2(C(=O)OC)CCCCC=C12	none (no result: DAX1 inh-2)
O=C(NCc1ccc2c(c1)OCO2)OCc1ccccc1	DAX1 inh-1 4.0 (no result: DAX1 inh-2)
C[C@@H]1CCCCO[C@H](CN(C)C(=O)Nc2ccc(C(F)(F)F)cc2)[C@@H](C)CN([C@H](C)CO)C(=O)c2cc(NC(=O)Nc3ccc4c(c3)OCO4)ccc2O1	none (no result: DAX1 inh-2)
CNC(=S)N(CCc1ccc(OC)c(OC)c1)C1CC(=O)N(c2ccccc2)C1=O (centres undefined)	DAX1 inh-2 5.0 (no result: DAX1 inh-1, ssDAF-12 act, hgDAF12 agonist, hcDAF-12 act)
NNC(=O)c1nnsc1-c1csnn1	hgDAF12 agonist 10
COc1cc2cc(C(c3nnnn3C3CCCC3)N3CCc4ccccc43)c(=O)[nH]c2cc1OC (centres undefined)	none (no result: DAX1 inh-1, ssDAF-12 act, hgDAF12 agonist, hcDAF-12 act)
COC(=O)[C@]12C[C@H](CC(=O)NCC34CC5CC(CC(C5)C3)C4)C(=O)N(Cc3cccc4ccccc34)C1=C[C@H](C(C)(C)C)O[C@@H]2C	none (no result: DAX1 inh-2)
CCCn1c(CNc2ccc(Br)cc2)nc2ccccc21	none
Cc1ccc(C)c(NC(=S)Nc2ncccc2C)c1	hgDAF12 agonist 11.7
Cc1ccc(N(C)S(=O)(=O)c2cc(-c3cnc(C4CC4)o3)ccc2C)cc1	none
COc1ccccc1C(=O)OCC(=O)N1CCC(Cc2ccccc2)CC1	none
CCN(CC)CCCC(C)Nc1nccc2cccc(Cl)c12 (centres undefined)	none
COc1ccc2nc(/C(C#N)=C\c3ccc(C(=O)O)cc3)[nH]c2c1	hgDAF12 agonist 13
COc1cc(F)ccc1-c1csc(C(NC(C)=O)c2cccc(F)c2)n1 (centres undefined)	DAX1 inh-1 4.2 (no result: DAX1 inh-2)
O=c1n(-c2ccc(Br)cc2)cnn1-c1ncccc1[N+](=O)[O-]	DAX1 inh-2 4.3
O=C(NN=C1CCCC1)c1ccccc1O	hgDAF12 agonist 11
C#CCn1c2ccccc2c(=O)n1C(C)CBr (centres undefined)	ssDAF-12 act 1.1 (no result: DAX1 inh-2)
Cc1cc(C(=O)CSc2nnnn2C)c(C)n1C1CC1	hgDAF12 agonist 12
CC1(c2cccc(Br)c2)NC(=O)N(CC(=O)Nc2cccnc2Cl)C1=O (centres undefined)	DAX1 inh-1 3.7
CCOC(=O)CNc1c(-c2ccccc2)nc2ccc(Cl)cn12	none
Cc1ccccc1C(=O)NCCOc1ccccc1Cl	ssDAF-12 act 1.1, hgDAF12 agonist 12, DAX1 inh-2 5.0
Cc1cc(NCc2ccccn2)nc2ccccc12	none
CC1(C)CC(=O)C2=C(C1)OC(N)=C(C#N)[C@@]21C(=O)N(CC(N)=O)c2ccccc21	none
O=C(OCc1ccc(CSc2nnc(-c3cccc4ccccc34)o2)cc1)c1ccc(F)cc1	none (no result: DAX1 inh-1, DAX1 inh-2)
CCOC(=O)c1sc(=NC(=O)c2ccc(OC(C)C)cc2)n(C)c1C	none
